A short description of the test: NCI Yeast Anticancer Drug Screen. Data for the cln2 rad14 strain (AID 165).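 Also: 0% = growth equal to vehicle treated cultures.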 As to conditions: S. cerevisiae cln2 rad14 strain, active compounds read high. As to the method: Growth inhibition of yeast strains with defined genetic alterations is measured as a screen for potential anti-cancer activity. Selected strains with alterations in DNA damage repair or cell cycle control were exposed to compounds and growth inhibition was measured relative to vehicle treated controls. The strain used in this assay is cln2 rad14

Setting [1] is: at 5.0 µM (retest, dose inferred, filed as 0.5).
Setting [2] is: at 50.0 µM (retest, dose inferred, filed as 5.0).

Here are results for 20 molecules from PubChem BioAssay (NCI).

Structures are written as SMILES. Where “and” joins values, the source holds several entries; their conditions need not be identical. Equal values may be shown once. This is part of a sample that, as a whole, favours compounds with a hit. Of some 79,000 tested, about 15% had one in any assay. Calls of active or inactive are those of the source. Rule as the data show it: active = growth inhibition above about 70%; inactive = the rest. *1 amine or outer side, *2 acyl side, *3 side chain or, on linkers, in order; H or OH if unused. Where a SMILES comes first, the peptide text is derived from it. Bridges are numbered along the chain shown (N, C = ends). Roman numbers before positions name the chains, in order. [ ]: non-standard residue; d: D form. Actinocin(9to1) = Cc1c2oc3c(C)ccc(C(=O)[*:1])c3nc-2c(C(=O)[*:2])c(N)c1=O; NMeY = CN[CH](Cc1ccc(O)cc1)C(=O)O; Sar = CNCC(=O)O

Regarding `Cc1ccc(/C=N/Nc2cc(C)c3cccc(C)c3n2)s1`, the growth inhibition under setting [1] was 3% (inactive), the growth inhibition under setting [2] was 95% (active) and the growth inhibition (at 50.0 µM) was 90.3% (active).
As for `CCc1cnc2ccccc2c1/C=C/c1ccc(N(C)C)cc1`, the growth inhibition under setting [1] is -36% (inactive), the growth inhibition under setting [2] is 94% (active) and the growth inhibition (at 50.0 µM) was 93.1% (active).
The matching figures for `Cn1c(COC(=O)NC2CCCCC2)c(COC(=O)NC2CCCCC2)c2ccc3cc(Cl)c(Cl)cc3c21`: 15% (inactive), 12% (inactive) and 49.2% (inactive).
The matching figures for `O=C1Nc2ccc(Br)cc2C1=O`: -6% (inactive), 36% (inactive) and 66.9% (inactive).
With `CSc1nc(C)c(C(=O)CCN2CCN(c3ccccn3)CC2)s1`, the growth inhibition is -2% (inactive) under setting [1], 99% (active) under setting [2] and 43.4% (inactive) (at 50.0 µM).
With `CC(C)c1cc([N+](=O)[O-])c(O)c([N+](=O)[O-])c1`, the growth inhibition was 18% (inactive) under setting [1] and 76% (active) under setting [2].
Consider `Cc1cc2nc(CC(=O)c3ccncc3)c(=O)[nH]c2cc1C`, for which the growth inhibition is, setting by setting: under setting [1], -9% (inactive); under setting [2], 33% (inactive); (at 50.0 µM) 30.1% (inactive).
Consider `CCOC(=O)c1[nH]c(C#N)c(C(=O)OCC)c1C`, for which the growth inhibition by setting is: under setting [1], 1% (inactive); under setting [2], 45% (inactive); (at 50.0 µM) 12.6% (inactive).
`C=C1C(=O)OC2CC1C(OC(=O)/C=C/c1ccccc1)C/C(C)=C/CC/C(C)=C/CCC2(C)O` (stereo unspecified): the growth inhibition under setting [1] is 84% (active), the growth inhibition under setting [2] is 95% (active) and the growth inhibition (at 50.0 µM) is 83% (active).
Turning to `CCCCC(=O)c1ccc([N+](=O)[O-])o1`, the growth inhibition is, setting by setting: under setting [1], 18% (inactive); under setting [2], 99% (active).
For the molecule `O=C(/C=C/c1ccccc1)c1ccc(N=Cc2ccccc2)cc1`, the growth inhibition is 1% (inactive) under setting [1] and 6% (inactive) under setting [2].
Take `CCc1cccc(CC)c1N1C(=O)C=CC1=O`: the growth inhibition under setting [1] was 88% (active), the growth inhibition under setting [2] is 99% (active) and the growth inhibition (at 50.0 µM) was 92.1% (active).
`O=CC(O)C(O)C(OC1OC(CO)C(O)C(O)C1O)C(O)CO` (stereo unspecified) (tested in a mixture with another compound): the growth inhibition (at 50.0 µM) was 93.8% (active) and 78.4% (active).
On the same count and under the same terms, with `NC(=O)c1nnn(Cc2ccccc2)c1N` the figure was -4.65% (inactive) and -1.95% (inactive); with `C[n+]1cccc2ccccc21`, -10.7% (inactive) and -59% (inactive); with `Cc1c2oc3c(C)ccc(C(=O)NC4C(=O)NC(C(C)C)C(=O)N5CCCC5C(=O)N(C)CC(=O)N(C)C(Cc5ccc(O)cc5)C(=O)OC4C)c3nc-2c(C(=O)NC2C(=O)NC(C(C)C)C(=O)N3CCCC3C(=O)N(C)CC(=O)N(C)C(Cc3ccc(O)cc3)C(=O)OC2C)c(N)c1=O` (stereo unspecified) (I: TVP[Sar][NMeY] / II: TVP[Sar][NMeY]; ester I:1-I:C, II:1-II:C; linker I:N-II:N via Actinocin(9to1); configuration not given here), 4.7% (inactive) and 26.5% (inactive).
As to `O=c1c(I)c[nH]cc1I`, the growth inhibition (at 50.0 µM) was 3.35% (inactive) and 22.6% (inactive).
With `COc1ccc2[nH]ccc(=O)c2c1`, under “at 50.0 µM”, the growth inhibition was -4.25% (inactive) and -5.6% (inactive).
Take `CCCCOc1ccc2nc3cc(Cl)ccc3c(Cl)c2n1`: the growth inhibition (at 50.0 µM) was 5.7% (inactive) and 17.4% (inactive).
With `NNS(=O)(=O)c1ccc(Cl)cc1`, under “at 50.0 µM”, the growth inhibition is 13.4% (inactive) and -4.4% (inactive).
